# Sampled rows, rich in hits. Any-hit rate of the full collection: about 5.6%.
# PfM18AAP inh-1: PfM18AAP enzyme inhibition; recombinant PfM18AAP, H-Glu-NHMec fluorogenic cleavage; inhibition, % at 7.35 µM; 290,000 compounds, 1.2% hits;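 active = inhibition above the campaign mean inhibition over all tested compounds plus 3 SD, cut at about 28% in these data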;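 note: 0% = plate median of test compound wells and 100% = 2 mM ZnCl2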
# PfGluPho inh: PfG6PD (Plasmodium falciparum) enzyme inhibition; PfGluPho enzyme, NADPH resazurin-diaphorase fluorescence; 350,000 compounds, 0.78% hits; AID 504690; inhibition, % at 20 µM;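 active = inhibition reaching at least a set limit at 20 µM in the primary screen, cut at about 59% in these data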;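 note: 0% = DMSO wells with substrate and 100% = DMSO wells lacking glucose-6-phosphate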
# Cardio protect: modulators protecting cardiomyocytes from myocardial damage. protection from H2O2 cell death, % at 20 µM. 360,000 compounds, 0.63% hits. H9c2 cardiomyocytes, H2O2 injury protection, ATPLite, 2 h;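 active = compounds giving at least 50% protection of heart cells from peroxide-induced death in the single-dose screen, raw or plate-pattern-corrected value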;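 note: 0% = DMSO wells with peroxide and 100% = DMSO wells without peroxide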
# ALR inh: human ALR oxidase inhibition via reduced H2O2 | P55789 | purified ALR, DTT oxidation, H2O2 HRP-luminol luminescence | inhibition, % (concentration not given with the values) | 290,000 compounds, 3.8% hits;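 active = mean replicate inhibition above about 79%, with every replicate also reaching it, limit read from the data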
# Target sequence (P55789 whole entry, looked up): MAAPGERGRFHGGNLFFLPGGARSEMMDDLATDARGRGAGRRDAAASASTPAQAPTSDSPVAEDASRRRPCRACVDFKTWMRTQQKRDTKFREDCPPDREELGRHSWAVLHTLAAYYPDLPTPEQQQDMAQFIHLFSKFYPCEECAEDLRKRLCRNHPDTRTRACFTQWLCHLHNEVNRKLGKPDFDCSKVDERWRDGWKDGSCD
# PHOSPHO1 block: inhibitors of human PHOSPHO1 phosphatase | inhibition, % at 13.3 µM | Q8TCT1 | 290,000 compounds, 1.1% hits | recombinant PHOSPHO1, absorbance phosphatase assay; in the data active = inhibition above about 60%
# PfM18AAP inh-2: PfM18AAP inhibition, confirmation; shares compounds with PfM18AAP inh-1; recombinant PfM18AAP, H-Glu-NHMec fluorogenic cleavage; inhibition, % at 7.35 µM; 2,400 compounds, 28% hits;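 active = mean inhibition over replicate wells above the hit cutoff set for the earlier primary screen, cut at about 29% in these data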;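 note: 0% = median of test compound wells and 100% = 2 mM ZnCl2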
# CTSL1 counter: counter-screen for PFM18AAP inhibitors: confirmation of human cathepsin L inhibitors. purified cathepsin L1, Z-Leu-Arg-MCA fluorescence. 2,400 tested, under 10 active. AID 2178. inhibition, % at 5.96 µM. shares compounds with PfM18AAP inh-1;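 active = average inhibition across replicates above the hit cutoff set in the earlier primary screen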;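 note: 0% = median of test compound wells and 100% = Z-Phe-Ala-diazomethylketone 1 µM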
# Target sequence (P07711 whole entry, looked up): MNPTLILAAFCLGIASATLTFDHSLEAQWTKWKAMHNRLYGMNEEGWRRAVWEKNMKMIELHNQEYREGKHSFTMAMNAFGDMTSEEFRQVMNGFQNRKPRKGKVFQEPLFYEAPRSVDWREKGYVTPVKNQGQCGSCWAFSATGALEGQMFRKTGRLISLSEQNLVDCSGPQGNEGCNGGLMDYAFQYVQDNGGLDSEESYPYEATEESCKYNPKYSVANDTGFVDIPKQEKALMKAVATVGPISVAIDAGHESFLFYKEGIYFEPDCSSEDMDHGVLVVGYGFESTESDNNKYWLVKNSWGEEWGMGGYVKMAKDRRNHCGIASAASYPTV
# The depositor's hits bear a star; · = no result shown.
SMILES,PfM18AAP inh-1,PfGluPho inh,Cardio protect,ALR inh,PHOSPHO1 block,PfM18AAP inh-2,CTSL1 counter
CC(C)(C)c1ccc(OCc2ccc(C(=O)N/N=C/c3ccc(O)c(O)c3)cc2)cc1,36*,-2,41,·,-10,-5,-6
CC1(C(=O)Nc2ccc3nc[nH]c3c2)CCN1C(=O)c1ccccc1CCc1ccccc1 (stereo not given),·,·,8,·,·,·,·
Oc1c(Br)cc(Br)cc1C=Nc1ccc2[nH]ncc2c1,21,17,35,0,35,·,·
CCC1CCC2(CC1)NNC(=S)NN2,35*,8,-2,-1,97*,39*,0
O=C1NC(c2cccc3ccccc23)Nc2ccccc21 (stereo not given),·,9,-4,·,·,·,·
COC(=O)c1c(N)sc(C(=O)NCCc2ccccc2)c1C,40*,44,-18,44,-1,-11,-5
Cc1cc(C)c(S(=O)(=O)Nc2ncn[nH]2)cc1C,42*,0,-3,18,35,11,-2
O=C(CCC(C(=O)c1ccccc1)c1ccccc1)c1ccccc1 (stereo not given),·,-22,-6,·,·,·,·
Cc1nnc2sc(SCc3ccc(Cl)cc3)nn2c1=O,3,1,6,·,-8,·,·
COc1cccc(/C=C2\SC(=O)N(CCC(=O)N3CCC(C(=O)O)CC3)C2=O)c1,35*,-7,-3,-4,32,-38,3
COc1cccc(N2CCN(c3ccc4nnc(CCC(=O)Nc5ccc(F)cc5F)n4n3)CC2)c1,1,13,9,39,49,·,·
Cc1cc(C(=O)Nc2sc3c(c2C#N)CCC3)no1,7,-5,-12,14,10,·,·
C/C(=N\NS(=O)(=O)c1ccc(Br)cc1)c1ccncc1,53*,24,1,-7,25,14,-5
O=C(NNc1ccc(Cl)nn1)c1ccc(Cl)cc1,38*,7,5,0,-8,-4,-2
O=C1NCCCC2c3c(cc(Br)c(O)c3Br)OC12N1CCCCC1 (stereo not given),51*,9,-7,99*,16,-93,3
CC(=O)Nc1ccc(CN2C(=O)C(C)(C)ON=C2c2ccc(NC(C)=O)cc2)cc1,·,·,4,·,·,·,·
CCNC(=S)NC(=NCc1cccnc1)Nc1nc(C)cc(C)n1,32*,52,5,·,8,-12,-3
c1ccc2[nH]c(CCCc3nc4ccccc4[nH]3)nc2c1,-8,-18,3,-2,-2,·,·
Cc1c(N=Nc2c(-c3ccc([N+](=O)[O-])cc3)[nH]n(C(N)=S)c2=O)cccc1[N+](=O)[O-],3,12,-16,·,-26,·,·
CCCCN(Cc1ccc(C(=O)N[C@H](C(=O)O)C(C)C)cc1)C(=O)C(c1ccccc1)c1ccccc1,·,-7,-2,·,·,·,·
O=C(Nc1nc2ccccc2s1)c1ccccc1,-1,25,-18,-4,8,·,·
CC(C)(C)c1nnc(N/N=C/c2ccc(Br)cc2)n(N)c1=O,43*,7,2,·,-5,-38,2
CC(C)(C)N=Cc1c(O)ccc2oc3c(c12)CCCC3,33*,4,73*,-37,24,-18,4
O=C(CCN1C(=O)c2ccccc2C1=O)Nn1cnnc1,45*,-15,13,-8,7,46*,-3
O=[N+]([O-])c1ccc(Nc2nc(N/N=C/c3cccc(F)c3)nc(N3CCCC3)n2)cc1,44*,5,84*,-1,-9,-35,0
SMILES,PfM18AAP inh-1,PfGluPho inh,Cardio protect,ALR inh,PHOSPHO1 block,PfM18AAP inh-2,CTSL1 counter
CC(C)CNC(=O)NC1(C(F)(F)F)Oc2ccccc2O1,41*,18,2,0,16,-22,1
O=C(NNC(=O)C1CCN(S(=O)(=O)c2c(Cl)cccc2Cl)CC1)c1ccccc1O,·,-38,33,2,·,·,·
CC(=O)Oc1cc2oc(=O)cc(C)c2cc1OC(C)=O,47*,-20,5,89*,27,75*,19*
Clc1ccc(C(c2cccs2)N2CCNCC2)cc1 (stereo not given),·,4,7,·,·,·,·
COc1ccc(OCc2nnc(SCC(=O)Nc3ccc(C)cc3)o2)cc1,-7,-26,-3,2,27,·,·
O=C(COC(=O)c1ccc(Cl)nc1)Nc1ccc(N2CCCCC2)cc1,·,19,-2,5,·,·,·
Cc1c(Cl)cccc1NS(=O)(=O)c1ccccc1,·,2,-9,·,·,·,·
COc1cc(/C=N/Nc2nncn2/N=C/c2ccc(O)c(OC)c2)ccc1O,63*,19,-20,99*,-5,42*,2
O=C(CSCc1ccc(Cl)cc1)NCc1ccc2c(c1)OCO2,0,23,10,0,26,·,·
CCC(Sc1nc(C)cc(=O)[nH]1)C(=O)Nc1nc2c(s1)CCCC2 (stereo not given),5,-7,1,24,47,·,·
CCN1C(=O)N(C)C(N(O)C(=O)NC)C1(C)C (stereo not given),42*,-3,0,·,11,-59,-4
CC(=O)NC(CC(=O)OCC(=O)N1CCN(S(=O)(=O)c2ccc(C)cc2C)CC1)c1ccccc1 (stereo not given),·,-12,0,4,·,·,·
CCCCCOC(=O)Nc1ccc(S(=O)(=O)Nn2cnnc2)cc1,46*,-23,-1,-1,-4,48*,0
O=C(NCc1n[nH]c(=S)n1-c1cccc(C(F)(F)F)c1)c1ccco1,34*,5,7,20,-32,-10,-5
Cc1cccc(NC(=O)Nc2c(C)n(C)n(-c3ccccc3)c2=O)c1,-18,-9,5,-12,·,·,·
Cc1cc(SCC(=O)c2ccc(O)c(O)c2)nc2ccccc12,46*,-26,51*,100*,30,21,3
Cc1cc(C)c2cc(CN(Cc3ccco3)C(=O)NCc3ccccc3)c(=O)[nH]c2c1,35*,4,14,-6,2,-19,-2
N#CC/C(N)=N/Nc1nc2ccccc2nc1Cc1ccccc1,36*,-9,25,25,7,9,-4
O=[N+]([O-])c1ccc(/C=C/c2ccncc2)cc1,2,21,4,-22,25,·,·
COc1ccc(C)cc1NC(=O)Nn1cnnc1,62*,5,-1,-28,12,56*,-2
COCCCNc1nc2ccccc2nc1NS(=O)(=O)c1cccc(C)c1,10,-26,-4,12,33,·,·
COCCSc1ccccc1C(=O)NCCCn1ccnc1,36*,25,4,-3,-7,-25,-1
